± gives the uncertainty stated by the source. In all, about 9,900 compounds were measured (“viability index relative to DMSO control”: median about 1, lowest 2% from about 0.85 on). This excerpt belongs to a sample that is enriched for the lowest values.

The test system of the assay is Plasmodium falciparum NF54 stage V gametocytes. The assay can be described thus: viability index relative to DMSO control (fraction); higher = less gametocyte killing. The note with it: 2.5 µM, incubation time: 72 h. The protocol:
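Broad DOS informer set and blood-stage-active DOS compounds screened in duplicate at 2.5 µM against P. falciparum NF54 stage V gametocytes with the serum-free one-step SaLSSA (1536-well): 72 h at 37 °C under low oxygen, then saponin lysis and MitoTracker Red CMXRos staining, with high-content imaging. Viability index = viable-object count divided by the plate mean of DMSO wells (0 = killed, about 1 = inactive).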

Setting [1] is: library set: Broad Institute DOS.
Where [2] appears, read: library set: Broad Institute Blood Stage.

`CN1CCN(C(=O)C[C@H]2CC[C@@H]3[C@H](COC[C@H](O)CN3C(=O)c3ccccc3F)O2)CC1` displayed a viability index under setting [1] of 0.986 ± 0.019.

The compound `COc1ccccc1-c1ccc2c(c1)[C@@H]1[C@@H](CCN1S(=O)(=O)c1ccc(C)cc1)[C@H](CO)N2` yielded a viability index under setting [1] of 0.836 ± 0.028.

As for `COc1ccc(-c2ccc3c(c2)[C@H]2[C@H](CCN2C(=O)c2cccc(F)c2)[C@@H](CO)N3)cc1`, the viability index under setting [1] was found to be 0.942 ± 0.075.

As for `COc1cccc(C#Cc2ccc([C@@H]3[C@@H](C#N)N(C(=O)c4ccccn4)[C@H]3CO)cc2)c1`, under setting [1], the viability index is 1.04 ± 0.029.

In the case of `O=C(c1ccccc1F)N1CC(=O)N2[C@H](CO)[C@H](c3ccc(-c4cccnc4)cc3)[C@H]2C1`, under setting [2], the viability index amounted to 0.742 ± 0.068.

The compound `CCS(=O)(=O)Nc1ccc2c(c1)C(=O)N(C)[C@@H]1CC[C@H](CC(=O)NCc3ccc(OC)cc3)O[C@H]1CO2` returned a viability index under setting [1] of 1.01 ± 0.078.

In the case of `COc1ccccc1NC(=O)N1C[C@@H]2N[C@H](C1)[C@@H]2c1ccc(/C=C/c2ccccc2)cc1`, under setting [1], the viability index was determined as 0.571 ± 0.027.

Turning to `CC(C)NC(=O)Nc1cccc2c1O[C@H](CN(C)C(=O)Nc1ccccc1)[C@@H](C)CN([C@H](C)CO)C2=O`, the viability index under setting [1] was 0.975 ± 0.13.

As for `Cc1ccc(S(=O)(=O)N[C@H]2CC[C@@H](CC(=O)NCc3ccncn3)O[C@@H]2CO)cc1`, under setting [1], the viability index was found to be 1.01 ± 0.11.

As to `CCC(=O)N1CC(=O)N2[C@H](CO)[C@H](c3ccc(C#CCC(C)C)cc3)[C@H]2C1`, the viability index under setting [1] came to 0.956 ± 0.046.

On to `CO[C@H]1CN(C)C(=O)c2cc(NC(=O)NC(C)C)ccc2OC[C@@H](C)N(C(=O)CN(C)C)C[C@H]1C`, for which, under setting [1], the viability index came out at 1.03 ± 0.043.

Consider `Cc1ccccc1-c1ccc2c(c1)O[C@@H](CN(C)C(=O)Nc1ccc(C(F)(F)F)cc1)[C@@H](C)CN([C@@H](C)CO)S2(=O)=O`, for which the viability index under setting [1] is 0.838 ± 0.12.

For the compound `COc1ccccc1-c1cccc(-c2nc(C(=O)N3CCN(C)CC3)cc3c2[C@H](CCO)N([S@@](=O)C(C)(C)C)C3)c1`, the viability index under setting [1] is 1.03 ± 0.032.

As for `COc1ccc(CN(C)C[C@@H]2OCc3cnnn3CCCC(=O)N([C@H](C)CO)C[C@@H]2C)cc1`, the viability index under setting [1] stood at 0.963 ± 0.038.

With `CNC(=O)C[C@@H]1CC[C@@H]2[C@H](COC[C@@H](O)CN2Cc2ccccc2F)O1`, the viability index under setting [1] came out at 1.08 ± 0.086.

For the compound `O=C(C1CCOCC1)N1CC(=O)N2[C@H](C1)[C@H](c1ccc(C#CC3CCCCC3)cc1)[C@@H]2CO`, under setting [1], the viability index was found to be 1.03 ± 0.018.

`N#C[C@@H]1[C@H](c2ccc(-c3cccc(F)c3)cc2)[C@H](CO)N1C(=O)NC1CCCC1` yielded a viability index under setting [1] of 0.743 ± 0.059.

`COc1ccc(NC(=O)N(C)C[C@@H]2Oc3c(NC(=O)CCCCCC(=O)Nc4ccccc4N)cccc3C(=O)N([C@@H](C)CO)C[C@H]2C)cc1`: under setting [1], the viability index was found to be 1.07 ± 0.091.

As for `N#Cc1ccc(-c2ccc([C@@H]3[C@@H]4CN(S(=O)(=O)Cc5ccccc5)C[C@H]3N4)cc2)cc1`, the viability index under setting [1] worked out at 0.976 ± 0.037.

Consider `O=S(=O)(c1ccc(F)cc1)N1C[C@@H]2N[C@H](C1)[C@@H]2c1ccc(/C=C/c2ccccc2)cc1`, for which the viability index under setting [1] is 0.78 ± 0.029.

`Cc1ccc(S(=O)(=O)N(C)C[C@@H]2Oc3cc(C#CC4CCCC4)ccc3S(=O)(=O)N([C@@H](C)CO)C[C@H]2C)cc1`: the viability index under setting [1] turned out to be 0.648 ± 0.17.

Under setting [1], `O=C(C[C@@H]1C=C[C@@H](NC(=O)c2ccc3c(c2)OCO3)[C@@H](CO)O1)NC1Cc2ccccc2C1` came in with a viability index of 0.963 ± 0.11.

`C[C@H](CO)N1C[C@H](C)[C@@H](CN(C)C(=O)C2CCCCC2)Oc2ncc(/C=C/c3ccccc3)cc2C1=O` had a viability index under setting [2] of 0.735 ± 0.028.

With `Cc1ccccc1S(=O)(=O)N1C[C@@H]2N[C@H](C1)[C@H]2c1ccc(/C=C/c2ccccc2)cc1`, the viability index under setting [1] is 1 ± 0.048.

`COc1ccc(CNC(=O)c2cc3c(c(-c4cccc(-c5ccc(C#N)cc5)c4)n2)[C@H](CCO)N([S@@](=O)C(C)(C)C)C3)cc1` came in with a viability index under setting [1] of 0.977 ± 0.085.

`C[C@H]1CN([C@@H](C)CO)C(=O)c2cccc(NC(=O)c3cnccn3)c2O[C@H]1CN(C)C(=O)NC1CCCCC1` displayed a viability index under setting [1] of 1.01 ± 0.033.

Turning to `CC(C)NC(=O)N1Cc2cc(C(=O)NC3Cc4ccccc4C3)nc(-c3cccc(-c4cccnc4)c3)c2[C@H]1CCO`, the viability index under setting [1] was determined as 0.764 ± 0.091.

`C[C@H](CO)N1C[C@H](C)[C@H](CN(C)C(=O)NC2CCCCC2)Oc2ccc(N(C)C)cc2CC1=O`: the viability index under setting [1] was determined as 1.13 ± 0.1.

For `C[C@@H]1CN([C@@H](C)CO)C(=O)c2ccccc2-c2ccccc2CO[C@@H]1CN(C)C(=O)[C@@H]1CCCN1C`, the viability index under setting [1] amounted to 0.936 ± 0.093.

As for `COc1cccc(S(=O)(=O)N(C)C[C@@H]2Oc3cc(Br)ccc3S(=O)(=O)N([C@@H](C)CO)C[C@@H]2C)c1`, the viability index under setting [1] came to 1.07 ± 0.041.

`COc1ccc(S(=O)(=O)N(C)C[C@H]2OCCCC[C@@H](C)Oc3ccc(NC(=O)Cc4ccccc4)cc3C(=O)N([C@@H](C)CO)C[C@@H]2C)cc1` gave a viability index under setting [1] of 1.07 ± 0.17.

`CC(=O)N1C[C@@H]2N[C@H](C1)[C@H]2c1ccc(-c2ccccc2)cc1` displayed a viability index under setting [1] of 1.11 ± 0.016.

Regarding `COc1ccc2c3c([C@@H](CO)N(CC4CC4)C[C@]33CN(C3)C(=O)c3ccc4OCOc4c3)n(C)c2c1`, the viability index under setting [1] stood at 1.02 ± 0.016.

Compound `O=C(C1CCOCC1)N1C[C@@H]2[C@H](c3ccccc31)[C@@H](CO)N2C(=O)Cc1ccccn1` showed a viability index under setting [1] of 1.06 ± 0.053.

Compound `Cc1ccc(S(=O)(=O)Nc2ccc3c(c2)C(=O)N([C@@H](C)CO)C[C@@H](C)[C@H](CN(C)S(=O)(=O)c2cccs2)OCCCC[C@@H](C)O3)cc1` gave a viability index under setting [1] of 1.13 ± 0.086.

These data come from the supplement of paper PMC4723716.
